# Bioassay records deposited in PubChem BioAssay by National Center for Advancing Translational Sciences (NCATS).
# This is one part of a sample in which hits are shown more often than they occur.
# KDM5B inhibitor: Primary screen for KDM5B Histone Demethylases FDH-coupled qHTS; Lysine-specific demethylase 5B (Homo sapiens), Q9UGL1; KDM5B demethylase, FDH-coupled NADH fluorescence (FDH is formaldehyde dehydrogenase); Potency, µM (series often up to 57.7 µM), most hits filed as inhibitors; hit rate 2.6% among 220,000; active means well fitted inhibition curve with a large enough effect; further: 0% is about no effect; nearly all actives have a fitted effect of over 70% in size
#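 Measured: NADH fluorescence change, 30 min, RT. System: KDM5BΔAP 200 nM final, H3K4me3 peptide, α-KG, Fe(II), ascorbate, NAD⁺ plus FDH, pH 7.5 HEPES. Compounds: titrated, 10 min pre-incubation with enzyme.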
# * = called active by the depositor; i = inactive. Potency means the concentration at half of the fitted maximal effect.
SMILES,KDM5B inhibitor
S=C(NCc1ccc(Cl)cc1)Nc1ccc(Cl)c(Cl)c1,i
COc1ccc(C(=O)N[C@@H]2CN(c3ccncn3)C[C@H]2CN(C)C)cc1F,i
CC(C)C(=O)N1Cc2ccccc2CC2(CCCN2Cc2ccncc2)C1 (stereo not given),56µM*
COCCNC(=O)N[C@@H]1CN(Cc2ccccc2)C[C@H]1CN(C)C,i
O=C(Nc1cccnc1)[C@H]1CN(Cc2ccccc2)C[C@H]1C(=O)O,i
CCOc1nccnc1NC1CCN(C(=O)c2ccnn2CC)CC1,28µM*
O=C(c1ccc(N2CC[C@H](O)C2)nc1)N1CCC(N2CCOCC2)CC1,25µM*
O=C(NCc1nnc2ccc(-c3ccccc3)nn12)c1ccccn1,28µM*
COCc1ccc2c(c1)c(OC(C)(C)C(=O)NCCc1cccnc1)nn2Cc1ccccc1,i
COc1cccc(C(=O)N2CCC3(CC2)CN(c2ccncn2)CC3CO)c1C (stereo not given),i
COc1ccc(C(=O)NCC2(COc3ccccc3)C[C@@H](O)[C@@H](O)C2)cc1 (stereo not given in full),i
O=C(NC1CCCCC1)N1CCCC(c2nn[nH]n2)C1 (stereo not given),i
C#CCOc1cc(Br)c(/C=C2\NC(=O)NC2=O)cc1OCC,i
Cc1cccc(NC(=O)c2ccc3c(c2)NC(=O)CS3)n1,i
CN1CCCCC12Cc1ccccc1CN(C(=O)c1ccccc1)C2 (stereo not given),56µM*
CCc1noc(-c2ccn3c(CNC(=O)C(CC)c4ccccc4)nnc3c2)n1 (stereo not given),i
Cc1noc(C)c1C(=O)NC1CC(=O)N(Cc2cccc(F)c2)C1 (stereo not given),i
O=C1N[C@H](CC(=O)N2CCN(CCc3ccncc3)CC2)C(=O)Nc2ccccc21,i
CC1(COc2cccnc2)COc2ccc(C(=O)NCc3ccc(F)cc3)cc2N1 (stereo not given),32µM*
COc1cc(/C=C/C(=O)OCc2cc(=O)oc3cc(C)ccc23)ccc1O,i
O=C1CC(c2noc(-c3ccc(OC(F)(F)F)cc3)n2)CN1c1ccc(F)cc1 (stereo not given),i
Cc1ccc(-c2nnc(C(C)Sc3nc4ccccc4c(=O)n3CCCO)o2)cc1 (stereo not given),i
O=C(c1ccc2c(c1)OCO2)N1CCn2c(nn(-c3ccc(C(F)(F)F)cc3)c2=O)C1,i
CCC(=O)N1Cc2ccccc2CC2(CCCN(CC3CCNCC3)C2)C1 (stereo not given),i
COc1ccc(CN2C(=O)CO[C@H]3CN(S(=O)(=O)c4ccccc4)C[C@H]32)cc1,i
SMILES,KDM5B inhibitor
CNC(C)c1ccc(Oc2ccccc2)cc1 (stereo not given),i
O=C(NC1CCCC1)C1(CCO)CCN(Cc2ccccc2)C1 (stereo not given),i
O=C(CCC[C@@H]1[C@H]2CCCN3CCC[C@@H](CN1Cc1ccccc1)[C@@H]23)N1CCCC1,i
Cc1nc2ccc(C(=O)OC(C)C(=O)NC3CC3)cc2nc1C (stereo not given),i
COCc1nc(CCNC(=O)C(C)c2ccccc2)no1 (stereo not given),i
Cc1ccc(OCC(=O)N[C@@H]2CCOC[C@H]2Oc2cccc(F)c2)cc1C,i
Fc1ccc(/C=N/Nc2cccc(Cl)c2)cc1F,i
COc1ccc(C(C)NC(=O)c2cc3c(N4CCCC4)nc(C)cn3n2)cc1OC (stereo not given),i
COc1ccc(-c2c(NC(=O)c3cccs3)oc3c(C)cccc3c2=O)cc1OC,i
Cn1c(=O)c2nc(SCC(=O)c3ccc(Cl)cc3)n(C)c2n(C)c1=O,i
C=CCNC(=O)N[C@H]1CO[C@H]2[C@@H]1OC[C@@H]2Nc1nccc(-c2cccc(F)c2)n1,40µM*
O=C(N[C@H](c1ccccn1)C1CC(O)C1)c1cc(=O)n(-c2ccccc2)[nH]1 (stereo not given in full),i
CCS(=O)(=O)Nc1ccc(C2(C(=O)Nc3cccc(F)c3C)CCCCC2)cc1,i
COc1cccc(C2=NS(=O)(=O)N(C)C(C(=O)NCC(C)C)=C2)c1,i
C[S+](=O)([O-])Nc1cccc(-c2nc(N3CCOCC3)cc3c2CN(CC2CC2)C3=O)c1,28µM*
CCN1CCC(NC(=O)Cc2cc(Cl)c3c(c2)OCCCO3)CC1,i
CN(C)c1ccc(-c2nnnn2[C@H]2CO[C@H]3[C@@H]2OC[C@@H]3NC(=O)CCC(=O)O)cc1,i
Cc1ccc(NS(=O)(=O)c2ccc(-c3cnc(C)o3)cc2)c(Cl)c1,i
CC(=O)c1ccc(N2CCN(S(=O)(=O)c3ccc4c(c3)NC(=O)CCS4)CC2)cc1,i
CCOC(=O)c1ccc(NC(=O)Cn2c(=O)n(CC)c(=O)c3c2cc(C)n3C)cc1,i
Fc1ccccc1CN1CCNc2cc(Nc3ccccc3)ncc2C1,i
CC1CCC(NC(=O)Cc2coc(-c3ccccc3)n2)CC1 (stereo not given),i
COc1ccc(CCNC(=O)Cn2c(=O)nc(-c3ccccc3F)c3cc(Cl)ccc32)cc1OC,i
Cc1c(C#N)c(NC(=O)CN2CCNC(=O)C2)n(Cc2ccco2)c1C,i
COc1cccc(CCNC(=O)c2c(C)noc2-c2ccc3c(c2)OCO3)c1,14µM*
CCCCCCCOC(=O)Nc1ccc(C)cc1,i
